Potency and affinity values are given separately.
These compounds were tested against NAD-dependent protein deacylase sirtuin-5, mitochondrial (Homo sapiens) (UniProt Q9NXA8) (assay: blockers of sirtuin-5 peptide desuccinylation – biochemical, fluorescence imaging, cherry-pick, set 6, dose response (AID 720597;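 note: lower AMC signal can also come from blocking the trypsin step; 0% = median of neutral control wells and -100% = median of positive control wells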)). Details: Purified SirT5, succinyl-peptide-AMC/trypsin fluorescence; series mostly up to 15 µM; activity change, negative = inhibition: at the top concentration;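 active = fitted half-maximal dose no more than twice the top valid tested dose, for compounds that lower signal; inconclusive = fit invalid, or curve flat with activity between -70 and -30; inactive = potency past limit, curve flat within ±30, or signal increasing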.
Chain of NAD-dependent protein deacylase sirtuin-5, mitochondrial (Homo sapiens) (Q9NXA8 whole entry, looked up): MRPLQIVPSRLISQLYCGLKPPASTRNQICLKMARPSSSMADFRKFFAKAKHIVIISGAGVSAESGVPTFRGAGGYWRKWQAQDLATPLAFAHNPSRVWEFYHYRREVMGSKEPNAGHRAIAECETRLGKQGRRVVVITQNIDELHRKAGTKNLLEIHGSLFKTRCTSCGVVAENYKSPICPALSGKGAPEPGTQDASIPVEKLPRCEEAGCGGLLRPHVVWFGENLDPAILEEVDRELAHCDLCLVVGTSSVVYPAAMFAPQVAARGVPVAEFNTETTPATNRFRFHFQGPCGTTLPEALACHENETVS

Activity change, negative = inhibition, inactive:
CCCC(=O)Nc1ccc2c(c1)OC[C@@H](C)N(Cc1ccccc1)C[C@H](C)[C@H](OC)CN(C)C2=O -13%
COc1cccc(S(=O)(=O)N(C)C[C@@H]2Oc3cc(C4=CCCCC4)ccc3S(=O)(=O)N([C@@H](C)CO)C[C@@H]2C)c1 -2.52%
Cc1noc(C)c1NC(=O)Nc1cccc2c1O[C@@H](CN(C)Cc1ccc(Oc3ccccc3)cc1)[C@@H](C)CN([C@@H](C)CO)C2=O 10.8%
Cc1ccccc1-c1ccc([C@H]2[C@H](CO)N3CCCCN(S(=O)(=O)c4ccc(F)cc4)C[C@@H]23)cc1 -14.6%
COc1ccc(NC(=O)N(C)C[C@H]2OCCCC[C@@H](C)Oc3ccc(NC(=O)Cc4ccccc4)cc3C(=O)N([C@H](C)CO)C[C@@H]2C)cc1 0.973%
CC(C)NC(=O)N1CCCCN2[C@H](C1)[C@@H](c1ccc(C#CC3CC3)cc1)[C@@H]2CO -14.1%
COc1ccc(S(=O)(=O)N2CCC3(CC2)CN(C(=O)c2cccnc2)[C@@H](CO)c2c3c3ccc(OC)cc3n2C)cc1 12.7%
C[C@H](CO)N1C[C@H](C)[C@@H](CN(C)C(=O)Nc2cc(F)ccc2F)Oc2cc(/C=C/c3ccccc3)ccc2S1(=O)=O 17.7%
COCCNC(=O)c1cc2c(c(-c3cccc(-c4cccc(F)c4)c3)n1)[C@H](CCO)N(S(=O)C(C)(C)C)C2 (stereo not given in full) -23.3%
C[C@@H]1CN([C@@H](C)CO)S(=O)(=O)c2ccc(/C=C/c3ccccc3)cc2O[C@H]1CN(C)C(=O)c1ccc2c(c1)OCO2 -8.88%
C[C@@H]1CN([C@H](C)CO)S(=O)(=O)c2ccc(C#Cc3ccc(F)cc3)cc2O[C@H]1CN(C)S(=O)(=O)c1ccc(F)cc1 -7.84%
CCNC(=O)C[C@H]1CC[C@H]2[C@@H](COC[C@@H](O)CN2C(=O)Nc2ccc(C(F)(F)F)cc2)O1 -19.6%
CC(C)CC#Cc1ccc2c(c1)O[C@@H](CN(C)C(=O)Nc1ccccc1F)[C@@H](C)CN([C@@H](C)CO)S2(=O)=O -14.6%
C[C@@H]1CN([C@@H](C)CO)S(=O)(=O)c2ccc(C#Cc3ccc(F)cc3)cc2O[C@H]1CN(C)S(=O)(=O)c1ccc(F)cc1 -1.34%
C[C@H](CO)N1C[C@H](C)[C@H](CN(C)Cc2cccc(C(F)(F)F)c2)OCc2ccccc2-c2ccccc2C1=O -13.7%
O=C(NCC[C@@H]1CC[C@@H](NC(=O)C2CC2)[C@H](CO)O1)c1cc(Cl)cc(Cl)c1 19.4%
C[C@H](CO)N1C[C@H](C)[C@H](CN(C)Cc2ccc(Oc3ccccc3)cc2)Oc2ccc(NC(=O)CCCCCC(=O)Nc3ccccc3N)cc2CC1=O -15.1%
C[C@@H]1CN([C@@H](C)CO)C(=O)c2cc(NC(=O)Cc3ccccc3)ccc2O[C@@H]1CN(C)Cc1ccc(Oc2ccccc2)cc1 44.1%
CO[C@H]1CN(C)C(=O)c2ccc(NC(C)=O)cc2OC[C@H](C)N(Cc2nccs2)C[C@@H]1C 12.7%
C[C@H](CO)N1C[C@H](C)[C@@H](CN(C)Cc2ccc(Oc3ccccc3)cc2)Oc2ccc(NC(=O)Cc3ccccc3)cc2C1=O -0.649%

Source: PubChem BioAssay AID720597 (Broad Institute, 2013)
